MCF10A rerep – A quantitative high throughput screen for small molecules that induce DNA re-replication in MCF 10a normal breast cells | MCF 10A DNA re-replication, Hoechst nuclear intensity, 48 h | Potency, µM (titrated, usually from 46.1 µM), without a hit: top-dose activity, positive = re-replication, actives largely listed as activators | actives 2.9% (n = 350,000) | AID 624296, 2012; note: potency is the fitted concentration of half-maximal effect; % of control where 0% means no effect; nearly all actives have a fitted effect of over 50% in size
Chronic BCR inh – qHTS Assay to Find Inhibitors of Chronic Active B-Cell Receptor Signaling. ABC-DLBCL IkBa-CBG/CBR reporter, luminescence ratio, 4 h. Potency, µM (top dose mostly 46.1 µM), for the others: at the top dose activity change, negative = inhibition, usual class: inhibitors. actives 0.05% (n = 340,000); active = well fitted inhibition curve with a large enough effect in the signal ratio, with a control signal flat, not every such curve was filed as active; inconclusive = small, poorly fitted or top-dose-only effect, or effect the other way, or a change in a side signal; the % refers to the signal ratio;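 note: potency is the fitted concentration of half-maximal effect; plate controls were basal doxycycline-induced cells for no effect and cells given 10 µM MG132 for full effect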
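Doxycycline induced both beetle luciferases in TMD8 lymphoma cells; IKK-driven degradation limits the IkappaBalpha-fused green signal, while red luminescence normalises for cell number and nonspecific effects. Compounds tested up to 46 uM, 4 hrs.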
DT40 TDP1 no CPT – qHTS for Inhibitors of human tyrosyl-DNA phosphodiesterase 1 (TDP1): qHTS in cells in absence of CPT | DT40 Tdp1-/- hTDP1 cells, no CPT, ATP luminescence, 48 h | Potency, µM (series often up to 46.2 µM), without a hit: at the top dose activity change, negative = growth inhibition, hits mostly inhibitors | actives 15% (n = 420,000); note: potency is the fitted concentration of half-maximal effect; % is set by controls: 0 for no effect and ±100 for the full control effect; nearly all actives have a fitted effect of over 55% in size
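Luminescent ATP content (CellTiter-Glo) served as the growth readout. Knockout chicken DT40 cells expressing human TDP1 were exposed to compounds without camptothecin for a minimum 48 hr at 37 °C.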
IL-1B inflam inh – qHTS for Inhibitors of Inflammasome Signaling: IL-1-beta AlphaLISA Primary Screen; THP-1 LPS/ATP IL-1B secretion, AlphaLISA, 16 h; hits give low values; activity change, % at 57.5 µM; actives 4.7% (n = 360,000); in the data active = activity change below about -50%; inconclusive = mostly about -30% to -49%; note: % is set by controls: 0 for no effect and ±100 for the full control effect
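Secreted IL-1B measured by AlphaLISA bead assay after 16 h compound exposure of THP-1 cells; compounds (final up to 57.5 uM) added 1 h before LPS (250 ng/mL) and ATP (1.25 mM) stimulation; lower signal means less secretion.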
TDP1 cell CPT – qHTS for Inhibitors of human tyrosyl-DNA phosphodiesterase 1 (TDP1): qHTS in cells in presence of CPT. actives 12% (n = 420,000). Potency, µM (titrated, usually from 46.2 µM), inactives show at the top dose activity change, negative = growth inhibition, usual class: inhibitors. chicken DT40 Tdp1-/-;hTDP1 cells + 20 nM CPT, ATP luminescence, 48 h. AID 686979, 2013; note: potency is the fitted concentration of half-maximal effect; % is set by controls: 0 for no effect and ±100 for the full control effect; nearly all actives have a fitted effect of over 55% in size
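Chicken DT40 Tdp1-/- cells complemented with human TDP1, 400 cells/well, exposed to compounds plus 20 nM camptothecin for at least 48 h at 37 C; viability read as ATP content by CellTiter-Glo luminescence.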
SW480 rerep – A quantitative high throughput screen for small molecules that induce DNA re-replication in SW480 colon adenocarcinoma cells; actives 1.8% (n = 340,000); SW480 DNA re-replication, Hoechst DNA content imaging, 48 h; AID 624297, 2012; Potency, µM (doses to about 46.1 µM), inactives show at the highest dose re-replication activation, actives largely listed as activators; note: potency is the fitted concentration of half-maximal effect; % of control where 0% means no effect; nearly all actives have a fitted effect of over 55% in size
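Compounds, transferred as 23 nL by pin tool, were incubated with cells for 48 hr; DNA content per nucleus was then quantified by Hoechst staining and fluorescence plate imaging.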
Active calls of the source: *. This is a sample that favours compounds with a hit; in the whole collection about 19% have one here. Unless noted, calls come from the whole dose curve; as a rule, active = well fitted curve in the direction sought with a large enough effect; inconclusive = small, poorly fitted or top-dose-only effect, or another doubt; inactive = no such curve, though single readings can be large; an effect the other way counts as inactive or inconclusive.

What do the screens show for `CCN(CC)CC(C)CNC(=O)C1(O)c2ccccc2NC(=O)N1c1ccc(Cl)c(Cl)c1` (centres undefined)?
MCF10A rerep: -12.2%; Chronic BCR inh: inconclusive; DT40 TDP1 no CPT: 2.9%; IL-1B inflam inh: 0.0; TDP1 cell CPT: 6.0%; SW480 rerep: -10.7%

What do the screens show for `COc1ccc(S(=O)(=O)N(C)C)cc1NC(=O)Cc1c[nH]c2ccccc12`?
MCF10A rerep: 3.6%; Chronic BCR inh: 2.1%; DT40 TDP1 no CPT: -27.3%; IL-1B inflam inh: -13.6; TDP1 cell CPT: -2.4%; SW480 rerep: 3.66µM*

Results for Cc1nn(-c2ccccc2)c(C)c1[N+](=O)[O-] ?
MCF10A rerep: 0.2%; Chronic BCR inh: -1.7%; DT40 TDP1 no CPT: -4.6%; IL-1B inflam inh: 19.7; TDP1 cell CPT: -4.9%; SW480 rerep: -10.8%

What do the screens show for `Cc1c(OC(C)C(=O)NCC(O)c2ccccc2)ccc2c3c(c(=O)oc12)CCCC3` (centres undefined)?
MCF10A rerep: -31.6%; Chronic BCR inh: -0.3%; DT40 TDP1 no CPT: inconclusive; IL-1B inflam inh: -28.5; TDP1 cell CPT: 23.1µM*; SW480 rerep: 11.9%

Results for CCOC(=O)c1ccc(NC(=O)N2CCN(c3cccc(OC)c3)CC2)cc1 ?
MCF10A rerep: 2.8%; Chronic BCR inh: -2.1%; DT40 TDP1 no CPT: 18.4µM*; IL-1B inflam inh: 0.0; TDP1 cell CPT: inconclusive; SW480 rerep: 0.9%

What do the screens show for `COC(=O)C[C@@H]1C[C@@H]2c3cc(NC(=O)Cc4ccncc4)ccc3O[C@@H]2[C@@H](CO)O1`?
DT40 TDP1 no CPT: 6.3%; IL-1B inflam inh: 11.5; TDP1 cell CPT: -5.5%

What do the screens show for `OC[C@H]1O[C@@H](n2cnc3c(=S)nc[nH]c32)[C@H](O)[C@@H]1O`?
DT40 TDP1 no CPT: 10.6µM*; TDP1 cell CPT: 11.9µM*

What do the screens show for `Brc1ccc2c(c1)OCCOCCOCCOCCOCCO2`?
MCF10A rerep: -2.2%; Chronic BCR inh: 1.8%; DT40 TDP1 no CPT: inconclusive; IL-1B inflam inh: -0.7; TDP1 cell CPT: -22.0%; SW480 rerep: -6.1%

How did CSCCC(NC(=O)c1ccco1)C(=O)N1CC(C)OC(C)C1 (centres undefined) do in these assays?
MCF10A rerep: -2.9%; Chronic BCR inh: -1.9%; DT40 TDP1 no CPT: 1.6%; IL-1B inflam inh: -20.5; TDP1 cell CPT: -7.8%; SW480 rerep: -5.5%

How did N#Cc1ccccc1OCC(=O)N1CCN(c2ccccc2)CC1 do in these assays?
DT40 TDP1 no CPT: -0.3%; TDP1 cell CPT: -12.0%

What do the screens show for `CCN(CC)c1ccc(C=Nc2cccc(S(=O)(=O)N3CCOCC3)c2)c(O)c1`?
MCF10A rerep: -2.2%; Chronic BCR inh: 1.8%; DT40 TDP1 no CPT: -1.8%; IL-1B inflam inh: -7.5; TDP1 cell CPT: 9.4%; SW480 rerep: -5.9%

What do the screens show for `COc1ccc(CC(=O)OC(C)C(=O)NCc2ccc3c(c2)OCO3)cc1OC` (centres undefined)?
MCF10A rerep: -0.9%; Chronic BCR inh: -5.5%; DT40 TDP1 no CPT: 0.1%; IL-1B inflam inh: -13.6; TDP1 cell CPT: 2.2%; SW480 rerep: -2.7%

Results for COc1cc2c(C(=O)NCCN(C)C)cn(CC(C)C)c(=O)c2cc1OC ?
MCF10A rerep: 1.8%; Chronic BCR inh: -0.7%; DT40 TDP1 no CPT: 9.1%; IL-1B inflam inh: 32.5; TDP1 cell CPT: -10.9%; SW480 rerep: -4.2%

How did CCN(CC)c1ccc(NC(=O)CCc2nnc3ccc(N4CCCC4)nn23)c(C)c1 do in these assays?
MCF10A rerep: 11.0%; Chronic BCR inh: 22.4%; DT40 TDP1 no CPT: 23.1µM*; IL-1B inflam inh: 69.7; TDP1 cell CPT: 14.6µM*; SW480 rerep: -8.3%

How did COc1ccc2cc(-c3nc(Cl)c4c5c(sc4n3)CCCC5)c(=O)oc2c1 do in these assays?
DT40 TDP1 no CPT: 1.0%; TDP1 cell CPT: -1.7%

What do the screens show for `O=C(c1ccc2c(c1)N(Cc1ccc(Cl)cc1)C(=O)c1ccccc1S2(=O)=O)N1CCCC1`?
DT40 TDP1 no CPT: 25.9µM*; TDP1 cell CPT: 20.6µM*

What do the screens show for `CCCCN1CCNC[C@H]1Cc1ccc(O)cc1`?
MCF10A rerep: 0.6%; Chronic BCR inh: -3.3%; DT40 TDP1 no CPT: -11.6%; IL-1B inflam inh: -1.1; TDP1 cell CPT: -18.8%; SW480 rerep: -0.7%

How did COc1ccccc1CC(Cc1nc2ccccc2[nH]1)c1nc2ccccc2[nH]1 (centres undefined) do in these assays?
MCF10A rerep: inconclusive; Chronic BCR inh: -3.1%; DT40 TDP1 no CPT: 29.9µM*; IL-1B inflam inh: -25.9; TDP1 cell CPT: inconclusive; SW480 rerep: 13.8%

How did CCCC[n+]1c(/C=C/c2c(OC)cc(OC)cc2OC)ccc2ccccc21 do in these assays?
DT40 TDP1 no CPT: 0.0891µM*; TDP1 cell CPT: 0.316µM*

What do the screens show for `CCC(=O)N1CCCc2cc(S(=O)(=O)N3CCCc4ccccc43)ccc21`?
MCF10A rerep: 4.9%; Chronic BCR inh: -3.0%; DT40 TDP1 no CPT: 18.4µM*; IL-1B inflam inh: 8.5; TDP1 cell CPT: 25.9µM*; SW480 rerep: -0.9%

How did Fc1ccc(-n2nnnc2-c2cnc(-c3cccs3)nc2C(F)(F)F)cc1 do in these assays?
MCF10A rerep: 14.6µM*; Chronic BCR inh: inconclusive; DT40 TDP1 no CPT: 4.61µM*; IL-1B inflam inh: -80.5*; TDP1 cell CPT: 6.51µM*; SW480 rerep: inconclusive

How did CCOC(=O)[C@]12CCC=C1N(Cc1ccccc1)C(=O)[C@H](CC(=O)NCc1cccs1)C2 do in these assays?
DT40 TDP1 no CPT: 23.1µM*; IL-1B inflam inh: -14.1; TDP1 cell CPT: inconclusive

What do the screens show for `C=Cc1ncc(OC)c2c1[nH]c1ccccc12`?
MCF10A rerep: inconclusive; Chronic BCR inh: -7.4%; DT40 TDP1 no CPT: 3.66µM*; IL-1B inflam inh: -107.2*; TDP1 cell CPT: 3.66µM*; SW480 rerep: inconclusive

Results for COc1ccc(S(=O)(=O)Nc2ccc(-n3cnnn3)cc2)cc1[N+](=O)[O-] ?
MCF10A rerep: -4.9%; Chronic BCR inh: -6.0%; DT40 TDP1 no CPT: -29.8%; IL-1B inflam inh: 10.0; TDP1 cell CPT: -11.4%; SW480 rerep: -21.9%

Screening data from PubChem.
